Holding throughout (experiment): PBM; 200 nM protein, PBS
What all share (conditions): dsDNA, one strand shown

For assay [1], the target named is T1, NKX2-4 (Homo sapiens, UniProt Q9H2Z4 175-261, P217L).
T1 sequence: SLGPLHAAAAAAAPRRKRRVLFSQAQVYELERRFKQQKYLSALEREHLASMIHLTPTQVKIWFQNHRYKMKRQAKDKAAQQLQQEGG

The target of assay [2] is T2, NKX2-4 (Homo sapiens, UniProt Q9H2Z4 175-261, T231S).
T2 sequence: T1 sequence with L43P, T57S

The target of assay [3] is T3, NKX2-4 (Homo sapiens, UniProt Q9H2Z4 175-261).
T3 sequence: T1 sequence with L43P

The target of assay [4] is T4, NKX2-4 (Homo sapiens, UniProt Q9H2Z4 175-261, R246Q).
T4 sequence: T1 sequence with L43P, R72Q

We go through 31 sequences from PMC11006913.

Where a chain is given by its changes, count along the chain named.

In the case of AGCTGCGG, the binding signal in assay [1] was 9.39 upbm affinity estimate (log intensity, higher = more binding, comparable within an allelic series); in assay [2] it was 9.21 upbm affinity estimate (log intensity, higher = more binding, comparable within an allelic series); in assay [3], 9.33 upbm affinity estimate (log intensity, higher = more binding, comparable within an allelic series); in assay [4] it was 9.45 upbm affinity estimate (log intensity, higher = more binding, comparable within an allelic series).
For ATGTCCGG, the binding signal was 9.39 upbm affinity estimate (log intensity, higher = more binding, comparable within an allelic series) in assay [1]; 9.43 upbm affinity estimate (log intensity, higher = more binding, comparable within an allelic series) in assay [2]; 9.4 upbm affinity estimate (log intensity, higher = more binding, comparable within an allelic series) in assay [3]; 9.49 upbm affinity estimate (log intensity, higher = more binding, comparable within an allelic series) in assay [4].
With CCGCCATA, the binding signal in assay [1] was 9.83 upbm affinity estimate (log intensity, higher = more binding, comparable within an allelic series); in assay [2] it was 9.79 upbm affinity estimate (log intensity, higher = more binding, comparable within an allelic series); in assay [3], 9.85 upbm affinity estimate (log intensity, higher = more binding, comparable within an allelic series); in assay [4], 9.84 upbm affinity estimate (log intensity, higher = more binding, comparable within an allelic series).
In the case of GAACTGGC, the binding signal in assay [1] was 9.51 upbm affinity estimate (log intensity, higher = more binding, comparable within an allelic series); in assay [2], 9.49 upbm affinity estimate (log intensity, higher = more binding, comparable within an allelic series); in assay [3], 9.54 upbm affinity estimate (log intensity, higher = more binding, comparable within an allelic series); in assay [4] it was 9.65 upbm affinity estimate (log intensity, higher = more binding, comparable within an allelic series).
CTACTCAA: the binding signal is 12.1 upbm affinity estimate (log intensity, higher = more binding, comparable within an allelic series) in assay [1]; 12.5 upbm affinity estimate (log intensity, higher = more binding, comparable within an allelic series) in assay [2]; 12 upbm affinity estimate (log intensity, higher = more binding, comparable within an allelic series) in assay [3]; 12.4 upbm affinity estimate (log intensity, higher = more binding, comparable within an allelic series) in assay [4].
In the case of ATGTGCGC, the binding signal is 9.81 upbm affinity estimate (log intensity, higher = more binding, comparable within an allelic series) in assay [1]; 9.85 upbm affinity estimate (log intensity, higher = more binding, comparable within an allelic series) in assay [2]; 9.82 upbm affinity estimate (log intensity, higher = more binding, comparable within an allelic series) in assay [3]; 9.8 upbm affinity estimate (log intensity, higher = more binding, comparable within an allelic series) in assay [4].
For the sequence CGCGGCCC, the binding signal in assay [1] was 9.94 upbm affinity estimate (log intensity, higher = more binding, comparable within an allelic series); in assay [2], 9.93 upbm affinity estimate (log intensity, higher = more binding, comparable within an allelic series); in assay [3], 10 upbm affinity estimate (log intensity, higher = more binding, comparable within an allelic series); in assay [4], 9.94 upbm affinity estimate (log intensity, higher = more binding, comparable within an allelic series).
With AGTGCTTA, the binding signal in assay [1] was 12 upbm affinity estimate (log intensity, higher = more binding, comparable within an allelic series); in assay [2], 12.2 upbm affinity estimate (log intensity, higher = more binding, comparable within an allelic series); in assay [3], 11.9 upbm affinity estimate (log intensity, higher = more binding, comparable within an allelic series); in assay [4], 12.2 upbm affinity estimate (log intensity, higher = more binding, comparable within an allelic series).
With TGCCCCCA, the binding signal in assay [1] was 9.77 upbm affinity estimate (log intensity, higher = more binding, comparable within an allelic series); in assay [2] it was 9.8 upbm affinity estimate (log intensity, higher = more binding, comparable within an allelic series); in assay [3] it was 9.76 upbm affinity estimate (log intensity, higher = more binding, comparable within an allelic series); in assay [4] it was 9.88 upbm affinity estimate (log intensity, higher = more binding, comparable within an allelic series).
Take CACTCGAG: the binding signal in assay [1] was 12.4 upbm affinity estimate (log intensity, higher = more binding, comparable within an allelic series); in assay [2], 12.8 upbm affinity estimate (log intensity, higher = more binding, comparable within an allelic series); in assay [3] it was 12.4 upbm affinity estimate (log intensity, higher = more binding, comparable within an allelic series); in assay [4], 13 upbm affinity estimate (log intensity, higher = more binding, comparable within an allelic series).
In the case of CCACTCCA, the binding signal in assay [1] is 12.5 upbm affinity estimate (log intensity, higher = more binding, comparable within an allelic series); in assay [2], 12.8 upbm affinity estimate (log intensity, higher = more binding, comparable within an allelic series); in assay [3] it was 12.3 upbm affinity estimate (log intensity, higher = more binding, comparable within an allelic series); in assay [4], 12.9 upbm affinity estimate (log intensity, higher = more binding, comparable within an allelic series).
Regarding GTACTCAA, the binding signal in assay [1] is 12.6 upbm affinity estimate (log intensity, higher = more binding, comparable within an allelic series); in assay [2] it was 13 upbm affinity estimate (log intensity, higher = more binding, comparable within an allelic series); in assay [3] it was 12.5 upbm affinity estimate (log intensity, higher = more binding, comparable within an allelic series); in assay [4] it was 13.1 upbm affinity estimate (log intensity, higher = more binding, comparable within an allelic series).
Regarding GGCGTGCA, the binding signal in assay [1] was 9.59 upbm affinity estimate (log intensity, higher = more binding, comparable within an allelic series); in assay [2], 9.54 upbm affinity estimate (log intensity, higher = more binding, comparable within an allelic series); in assay [3], 9.62 upbm affinity estimate (log intensity, higher = more binding, comparable within an allelic series); in assay [4], 9.63 upbm affinity estimate (log intensity, higher = more binding, comparable within an allelic series).
Regarding CGGTTCCA, the binding signal in assay [1] was 9.98 upbm affinity estimate (log intensity, higher = more binding, comparable within an allelic series); in assay [2], 9.95 upbm affinity estimate (log intensity, higher = more binding, comparable within an allelic series); in assay [3], 9.92 upbm affinity estimate (log intensity, higher = more binding, comparable within an allelic series); in assay [4], 10 upbm affinity estimate (log intensity, higher = more binding, comparable within an allelic series).
On to GCTGTGCA, for which the binding signal in assay [1] was 9.63 upbm affinity estimate (log intensity, higher = more binding, comparable within an allelic series); in assay [2], 9.66 upbm affinity estimate (log intensity, higher = more binding, comparable within an allelic series); in assay [3], 9.61 upbm affinity estimate (log intensity, higher = more binding, comparable within an allelic series); in assay [4] it was 9.6 upbm affinity estimate (log intensity, higher = more binding, comparable within an allelic series).
Turning to CCAGAGAC, the binding signal in assay [1] is 9.71 upbm affinity estimate (log intensity, higher = more binding, comparable within an allelic series); in assay [2], 9.67 upbm affinity estimate (log intensity, higher = more binding, comparable within an allelic series); in assay [3] it was 9.71 upbm affinity estimate (log intensity, higher = more binding, comparable within an allelic series); in assay [4] it was 9.63 upbm affinity estimate (log intensity, higher = more binding, comparable within an allelic series).
In the case of GTGAAGGA, the binding signal in assay [1] is 11.6 upbm affinity estimate (log intensity, higher = more binding, comparable within an allelic series); in assay [2], 12 upbm affinity estimate (log intensity, higher = more binding, comparable within an allelic series); in assay [3], 11.5 upbm affinity estimate (log intensity, higher = more binding, comparable within an allelic series); in assay [4], 11.6 upbm affinity estimate (log intensity, higher = more binding, comparable within an allelic series).
For the sequence TCATCGAA, the binding signal is 11.4 upbm affinity estimate (log intensity, higher = more binding, comparable within an allelic series) in assay [1]; 11.5 upbm affinity estimate (log intensity, higher = more binding, comparable within an allelic series) in assay [2]; 11.2 upbm affinity estimate (log intensity, higher = more binding, comparable within an allelic series) in assay [3]; 11.5 upbm affinity estimate (log intensity, higher = more binding, comparable within an allelic series) in assay [4].
Take ACGGCGCC: the binding signal in assay [1] was 9.61 upbm affinity estimate (log intensity, higher = more binding, comparable within an allelic series); in assay [2], 9.62 upbm affinity estimate (log intensity, higher = more binding, comparable within an allelic series); in assay [3], 9.59 upbm affinity estimate (log intensity, higher = more binding, comparable within an allelic series); in assay [4], 9.67 upbm affinity estimate (log intensity, higher = more binding, comparable within an allelic series).
Take CCGCCACG: the binding signal in assay [1] was 9.92 upbm affinity estimate (log intensity, higher = more binding, comparable within an allelic series); in assay [2], 9.9 upbm affinity estimate (log intensity, higher = more binding, comparable within an allelic series); in assay [3], 9.94 upbm affinity estimate (log intensity, higher = more binding, comparable within an allelic series); in assay [4], 9.94 upbm affinity estimate (log intensity, higher = more binding, comparable within an allelic series).
Take CCCAAACG: the binding signal in assay [1] was 9.71 upbm affinity estimate (log intensity, higher = more binding, comparable within an allelic series); in assay [2], 9.8 upbm affinity estimate (log intensity, higher = more binding, comparable within an allelic series); in assay [3], 9.76 upbm affinity estimate (log intensity, higher = more binding, comparable within an allelic series); in assay [4] it was 9.88 upbm affinity estimate (log intensity, higher = more binding, comparable within an allelic series).
As to AAACCCCC, the binding signal is 9.69 upbm affinity estimate (log intensity, higher = more binding, comparable within an allelic series) in assay [1]; 9.77 upbm affinity estimate (log intensity, higher = more binding, comparable within an allelic series) in assay [2]; 9.71 upbm affinity estimate (log intensity, higher = more binding, comparable within an allelic series) in assay [3]; 9.65 upbm affinity estimate (log intensity, higher = more binding, comparable within an allelic series) in assay [4].
Regarding GTACTCGA, the binding signal was 12.4 upbm affinity estimate (log intensity, higher = more binding, comparable within an allelic series) in assay [1]; 12.9 upbm affinity estimate (log intensity, higher = more binding, comparable within an allelic series) in assay [2]; 12.3 upbm affinity estimate (log intensity, higher = more binding, comparable within an allelic series) in assay [3]; 12.9 upbm affinity estimate (log intensity, higher = more binding, comparable within an allelic series) in assay [4].
As to ATCCCTCC, the binding signal is 9.86 upbm affinity estimate (log intensity, higher = more binding, comparable within an allelic series) in assay [1]; 9.87 upbm affinity estimate (log intensity, higher = more binding, comparable within an allelic series) in assay [2]; 9.86 upbm affinity estimate (log intensity, higher = more binding, comparable within an allelic series) in assay [3]; 9.77 upbm affinity estimate (log intensity, higher = more binding, comparable within an allelic series) in assay [4].
For AAAGCACT, the binding signal in assay [1] was 11.7 upbm affinity estimate (log intensity, higher = more binding, comparable within an allelic series); in assay [2] it was 11.9 upbm affinity estimate (log intensity, higher = more binding, comparable within an allelic series); in assay [3], 11.6 upbm affinity estimate (log intensity, higher = more binding, comparable within an allelic series); in assay [4] it was 11.9 upbm affinity estimate (log intensity, higher = more binding, comparable within an allelic series).
In the case of AGTGGTTC, the binding signal in assay [1] is 11.8 upbm affinity estimate (log intensity, higher = more binding, comparable within an allelic series); in assay [2], 12 upbm affinity estimate (log intensity, higher = more binding, comparable within an allelic series); in assay [3], 11.8 upbm affinity estimate (log intensity, higher = more binding, comparable within an allelic series); in assay [4], 12.1 upbm affinity estimate (log intensity, higher = more binding, comparable within an allelic series).
For the sequence ACTTAGCT, the binding signal in assay [1] is 11.7 upbm affinity estimate (log intensity, higher = more binding, comparable within an allelic series); in assay [2] it was 11.8 upbm affinity estimate (log intensity, higher = more binding, comparable within an allelic series); in assay [3], 11.5 upbm affinity estimate (log intensity, higher = more binding, comparable within an allelic series); in assay [4], 11.9 upbm affinity estimate (log intensity, higher = more binding, comparable within an allelic series).
For GTCCCACA, the binding signal is 9.65 upbm affinity estimate (log intensity, higher = more binding, comparable within an allelic series) in assay [1]; 9.69 upbm affinity estimate (log intensity, higher = more binding, comparable within an allelic series) in assay [2]; 9.67 upbm affinity estimate (log intensity, higher = more binding, comparable within an allelic series) in assay [3]; 9.68 upbm affinity estimate (log intensity, higher = more binding, comparable within an allelic series) in assay [4].
Turning to GCACTCAA, the binding signal is 12.5 upbm affinity estimate (log intensity, higher = more binding, comparable within an allelic series) in assay [1]; 12.9 upbm affinity estimate (log intensity, higher = more binding, comparable within an allelic series) in assay [2]; 12.4 upbm affinity estimate (log intensity, higher = more binding, comparable within an allelic series) in assay [3]; 13 upbm affinity estimate (log intensity, higher = more binding, comparable within an allelic series) in assay [4].
For CCCAGACG, the binding signal in assay [1] is 9.29 upbm affinity estimate (log intensity, higher = more binding, comparable within an allelic series); in assay [2], 9.36 upbm affinity estimate (log intensity, higher = more binding, comparable within an allelic series); in assay [3], 9.37 upbm affinity estimate (log intensity, higher = more binding, comparable within an allelic series); in assay [4] it was 9.46 upbm affinity estimate (log intensity, higher = more binding, comparable within an allelic series).
As to CTAGGCCA, the binding signal in assay [1] is 9.82 upbm affinity estimate (log intensity, higher = more binding, comparable within an allelic series); in assay [2], 9.87 upbm affinity estimate (log intensity, higher = more binding, comparable within an allelic series); in assay [3] it was 9.84 upbm affinity estimate (log intensity, higher = more binding, comparable within an allelic series); in assay [4], 9.9 upbm affinity estimate (log intensity, higher = more binding, comparable within an allelic series).
